The results in this text go back to PubChem BioAssay AID1851 (National Center for Advancing Translational Sciences (NCATS), 2009).

The whole screen tested about 16,000 compounds, of which about 2,600 (16%) were called active. Inconclusive results (about 20%) are left out. The list is a sample of the results. A number with no mark means an inactive call. Calls follow the shape of the dose curve; as a rule, active = well fitted curve in the direction sought with a large enough effect; inconclusive = small, poorly fitted or top-dose-only effect, or effect the other way; inactive = no such curve, though single readings can be large or run the other way.
% is scaled to controls: 0 for no effect and ±100 for the full control effect.

Chain of Cytochrome P450 2D6 (Homo sapiens) (P10635 whole entry, looked up): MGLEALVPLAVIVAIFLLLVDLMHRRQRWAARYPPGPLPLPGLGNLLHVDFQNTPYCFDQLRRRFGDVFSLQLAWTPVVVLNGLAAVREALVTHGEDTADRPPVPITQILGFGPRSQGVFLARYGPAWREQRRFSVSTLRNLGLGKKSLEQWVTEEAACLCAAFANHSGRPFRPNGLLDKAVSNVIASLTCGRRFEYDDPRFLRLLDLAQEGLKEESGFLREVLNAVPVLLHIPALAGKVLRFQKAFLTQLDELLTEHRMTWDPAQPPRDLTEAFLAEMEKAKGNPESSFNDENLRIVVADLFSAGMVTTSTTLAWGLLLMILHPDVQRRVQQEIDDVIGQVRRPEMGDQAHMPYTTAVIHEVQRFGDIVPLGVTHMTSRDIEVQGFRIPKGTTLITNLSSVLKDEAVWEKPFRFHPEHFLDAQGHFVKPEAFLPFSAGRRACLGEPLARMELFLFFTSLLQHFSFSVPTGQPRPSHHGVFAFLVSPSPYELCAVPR

This assay has as its target Cytochrome P450 2D6 (Homo sapiens) (UniProt P10635). As to the kind of experiment: Cytochrome panel assay with activity outcomes. The following applies: recombinant CYP, pro-luciferin dealkylation, luminescence, p450-cyp2d6; series mostly up to 57.1 µM; activity, negative = inhibition: at the top concentration.
Take `CC(=O)N1N=C(c2cccc([N+](=O)[O-])c2)OC1c1ccc(Cl)cc1Cl` (stereo not given): the “activity, negative = inhibition” value is -23.4%.

With `CC(=O)N1CCC2(CCCN(Cc3ccccc3)C2)CC1`, the AC50 was 2.51 µM (active).

Turning to `CCc1cccc2c(C=C(C#N)C#N)cn(CC(=O)N3CCCCC3)c12`, the “activity, negative = inhibition” value is 6.92%.

On to `C#CCCCO/N=C1/C[C@@H](O)[C@@H](O)[C@@H]2[C@@H]3C(=O)N(C4CCCCC4)C(=O)[C@H]3CC[C@H]12`, for which the activity, negative = inhibition was 18.1% [at 11.4 µM].

Regarding `CCOCCCN1CC(C(=O)NCCc2ccc(C)cc2)CC1=O` (stereo not given), the AC50 was 3.55 µM (active).

Consider `NC(=O)c1ccc(-c2ncc(-c3ccccc3)o2)cc1`, for which the “activity, negative = inhibition” value is -17%.

Consider `CCOC(=O)CCN1C(=O)[C@H]2[C@H]3[C@H](O)[C@H](O)C/C(=N/O[C@@H]4O[C@@H](COC(C)=O)[C@@H](OC(C)=O)[C@@H](OC(C)=O)[C@H]4OC(C)=O)[C@@H]3CC[C@@H]2C1=O`, for which the half-maximal activity concentration (AC50) was 3.16 µM (active).

Turning to `CCOC(=O)CCN1C(=O)[C@H]2[C@H]3[C@H](O)[C@H](O)C/C(=N/O[C@@H]4O[C@@H](COC(C)=O)[C@@H](OC(C)=O)[C@@H](OC(C)=O)[C@H]4OC(C)=O)[C@H]3CC[C@@H]2C1=O`, the half-maximal activity concentration (AC50) is 3.16 µM (active).

For the compound `CC(=O)OC[C@@H]1O[C@H](C/C=N\O[C@@H]2O[C@H](COC(C)=O)[C@@H](OC(C)=O)[C@H](OC(C)=O)[C@H]2OC(C)=O)C=C[C@@H]1OC(C)=O`, the half-maximal activity concentration (AC50) was 3.98 µM (active).

With `CS(=O)(=O)N1CCN(c2c(Cl)cccc2[N+](=O)[O-])CC1`, the “activity, negative = inhibition” value was -12.4%.

Consider `CCS(=O)(=O)N1CCC(C(=O)NCCCOC)CC1`, for which the “activity, negative = inhibition” value is -5%.

Turning to `O=S(=O)(CC(O)COc1ccccc1Cl)c1ccccc1` (stereo not given), the “activity, negative = inhibition” value was -16.4%.

Turning to `CCSc1nc2c(c(=O)[nH]1)C(c1ccncc1)C(C(=O)OC(C)C)=C(C)N2` (stereo not given), the “activity, negative = inhibition” value is -20.1%.

For the compound `NC(N)=NC(N)=Nc1ccc(S(N)(=O)=O)cc1`, the activity, negative = inhibition was 4.99% [at 11.4 µM].

On to `CO[C@@H]1/C=C\CC(=O)N[C@@H](C)C(=O)OC[C@@H](OC)[C@H](C)CCCC(=O)OC[C@H]1C`, for which the activity, negative = inhibition was 17% [at 11.4 µM].

Regarding `CCC(=O)NC(NC(=O)CC)C(Cl)Cl`, the “activity, negative = inhibition” value is 6.76%.

Consider `CC(O)(P(=O)(O)O)P(=O)(O)O`, for which the activity, negative = inhibition is 7.89% [at 25.6 µM].

Regarding `O=C(O)Cc1ccc2ocnc2c1`, the “activity, negative = inhibition” value is 19.2%.

Take `C[N+]1(CCC[N+]2(C)C[C@H]3[C@H](C2)[C@H]2C=C[C@@H]3CC2)CCOCC1` (stereo not given in full): the activity, negative = inhibition is -2.37% [at 11.4 µM].

Consider `CCC(=O)O[C@@H]1[C@H](C)O[C@H](O[C@H]2[C@@H](N(C)C)[C@H](O)[C@@H](O[C@@H]3[C@@H](CC=O)C[C@@H](C)[C@@H](O)/C=C\C=C/C[C@@H](C)OC(=O)C[C@@H](OC(=O)CC)[C@H]3OC)O[C@H]2C)C[C@]1(C)O`, for which the AC50 entry is “inactive”.

With `c1ccc2c(c1)C(=Nc1ccc(N=C3c4ccccc4-c4ccccc43)cc1)c1ccccc1-2`, the activity, negative = inhibition is -8.16% [at 11.4 µM].

With `Cc1occc1C(=O)NNC(=O)Cc1ccccc1`, the “activity, negative = inhibition” value is -7.57%.

Regarding `O=C(O)c1ccccc1-c1ccccc1C(=O)Nc1ccc2c(c1)Cc1ccccc1-2`, the activity, negative = inhibition was 8.94% [at 11.4 µM].

With `COc1ccc(C)cc1NC(=O)CN1CCN(S(=O)(=O)c2ccc(F)cc2)CC1`, the “activity, negative = inhibition” value is -21.5%.

Take `CCOC(=O)c1oc2ccccc2c1NC(=O)c1ccc2c(c1)OCO2`: the AC50 was 3.55 µM (active).

Regarding `O=[N+]([O-])c1ccc2nc(-c3ccccc3)n(OCc3ccc(Cl)cc3)c2c1`, the AC50 is 6.31 µM (active).

`Cc1ccc(/C=C2\SC(=S)N(CCCC(=O)Nc3ccccn3)C2=O)cc1`: the “activity, negative = inhibition” value is -15.3%.

Consider `COc1cccc(Cn2c(=O)c(CCc3ccccc3)nc3cnc(OC)nc32)c1`, for which the “activity, negative = inhibition” value is -7.48%.

`COc1ccc(CCC(C)NC2C3CC4CC(C3)CC2C4)cc1` (stereo not given): the concentration at half-maximal activity (AC50) was 3.55 µM (active).

Consider `O=c1[nH][nH]c(C(F)(F)F)c1C=Nc1ccccc1Cl`, for which the “activity, negative = inhibition” value is 3.6%.

For `O=C(O)C[C@H](S)C(=O)O`, the activity, negative = inhibition is -2.12% [at 11.4 µM].

As to `O=P(O)(CCP(=O)(O)c1ccccc1)c1ccccc1`, the activity, negative = inhibition is 0.684% [at 11.4 µM].

Turning to `Oc1c(CN2CCOCC2)cc(-c2ccccc2)cc1CN1CCOCC1`, the AC50 was 12.6 µM (active).

As to `Cc1ccc(-n2nc3ccc(NC(=O)c4ccc5c(c4)OCO5)cc3n2)cc1`, the “activity, negative = inhibition” value is -18.2%.

With `Nc1nc(N)c2[nH]cnc2n1` (tested in a mixture with another compound), the activity, negative = inhibition is -4.07% [at 11.4 µM].

As to `CC(C)(C)N(NC(=O)c1ccccc1)C(=O)c1cccc(C(=O)N(NC(=O)c2ccccc2)C(C)(C)C)c1`, the “activity, negative = inhibition” value was -27.5%.

On to `CCN(CC)CCn1c(=S)[nH]c2cc3c(cc2c1=O)OCO3`, for which the AC50 – broadly, the concentration giving half of the maximal activity seen – is 0.631 µM (active).

Consider `O=C(O)CCC(=O)N1CCc2cc(S(=O)(=O)N3CCCCC3)ccc21`, for which the “activity, negative = inhibition” value was 4.95%.

For `CC(C)[C@H](NC(=O)OC(C)(C)C)[C@@H](O)CC(=O)C(C)(C)C`, the activity, negative = inhibition is 3.85% [at 11.4 µM].

Turning to `COc1ccccc1-c1cncnc1N1CCN(C)CC1`, the concentration at half-maximal activity (AC50) was 25.1 µM (active).

Take `CC(=O)O[C@]1(C(C)=O)CC[C@@H]2[C@@H]3C=C(C)C4=CC(=O)CC[C@@]4(C)[C@H]3CC[C@]21C`: the activity, negative = inhibition was -7.62% [at 25.6 µM].

`COC(=O)N1CCC[C@@]2(CCN(C(=O)Nc3cccc(C#N)c3)C2)C1`: the “activity, negative = inhibition” value was 0.837%.

With `COc1ccc(Oc2ncc3ncc(=O)n(C4CC4)c3n2)cc1`, the “activity, negative = inhibition” value was -5.49%.

`C[N+]1(C)CCC(OC(=O)C(c2ccccc2)c2ccccc2)CC1`: the “activity, negative = inhibition” value was -11.7%.

Turning to `C[C@]1(O)CC[C@H]2[C@H]3CC=C4N5CCN=C5CC[C@@]4(C)[C@H]3CC[C@@]21C`, the activity, negative = inhibition is -4.3% [at 11.4 µM].
